An excerpt weighted towards active compounds, which were near 2% of everything screened.
CtBP-E1A blk – blocks the CtBP interaction with E1A; AlphaScreen GST-E1A/His-CtBP binding, 1536-well; active compounds read low; activity change, % (no concentration beside the values); hit rate 0.49% among 340,000
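In 5 uL wells, 23 nL compound meets equimolar GST-E1A and His-CtBP (5X stock 125 nM each) for 2 h, 37 °C. Beads (5X, 50 ug/mL) then 1 h, 37 °C, dark.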
KDM4E inh – blocks human JMJD2E demethylase activity; B2RXH2; JMJD2E catalytic domain, FDH-coupled NADH fluorescence (FDH is formaldehyde dehydrogenase); Potency, µM (titrated, usually from 57.1 µM), for the others: top-dose activity change, negative = inhibition, most hits filed as inhibitors; hit rate 1.6% among 230,000; AID 2147; active = well fitted inhibition curve with a large enough effect, not every such curve was filed as active; inconclusive = small, poorly fitted or top-dose-only effect, or another doubt; inactive = no such curve, though single readings can be large or run the other way;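 note: potency is the fitted concentration of half-maximal effect; 0% = wells with enzyme and -100% = buffer wells without enzyme; nearly all actives have a fitted effect of over 50% in size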
Target sequence (B2RXH2 1-337 limits assumed): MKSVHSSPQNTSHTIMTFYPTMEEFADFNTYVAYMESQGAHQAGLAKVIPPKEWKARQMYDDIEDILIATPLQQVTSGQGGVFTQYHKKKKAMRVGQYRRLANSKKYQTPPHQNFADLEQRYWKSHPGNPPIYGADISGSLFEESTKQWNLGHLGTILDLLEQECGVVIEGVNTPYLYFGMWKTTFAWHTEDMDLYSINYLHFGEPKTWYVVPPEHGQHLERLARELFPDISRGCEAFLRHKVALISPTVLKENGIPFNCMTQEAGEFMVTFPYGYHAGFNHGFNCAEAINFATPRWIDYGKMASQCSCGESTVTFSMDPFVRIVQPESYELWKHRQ
KCNH2 3.1 block – blocks the human KCNH2 3.1 channel isoform; U2OS KCNH2 3.1, thallium flux FluxOr; active compounds read low; activity change, % (tested at about 1.8 µM); hit rate 0.95% among 340,000;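 active = maximum activity change below -70%; inconclusive = maximum activity change from -70% to -50%; inactive = maximum activity change above -50%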;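 note: thallium influx rate constant from kinetic fluorescence after stimulation buffer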
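We transduce U2OS cells with the mutant 3.1 virus, culture them overnight, load FluxOr with Red40 quencher for 45 min, then add stimulation buffer and read kinetically for 2 min to derive a normalized rate constant.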
KCNH2 WT inh – blocks the wildtype human KCNH2 potassium channel; Q12809; U2OS, BacMam KCNH2, thallium flux FluxOr; active compounds read low; activity change, % at 1.84 µM; hit rate 0.37% among 340,000; AID 720551;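 active = maximum activity change below -70%; inconclusive = maximum activity change between -70% and -50%; inactive = maximum activity change above -50%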
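U2OS cells were transduced with wild-type KCNH2 virus (2.03 x 10^8 / mL) for 4 h at room temperature, then cultured overnight at 37 C. Thallium flux was read with FluxOr dye. Rate constants were normalized to DMSO controls.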
Six1-Eya2 inh – inhibitors of human Six1/Eya2 interaction | Q15475+O00167 | AlphaScreen GST-Six1/His-Eya2 binding, biochemical; active compounds read low | activity change, % (concentration not given with the values) | hit rate 0.56% among 360,000 | AID 651725
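GST-Six1 + His-Eya2 (5X stock: 250/500 nM); Tris pH 8.0, 300 mM NaCl, 0.05% BSA, 0.02% Tween 20; GSH donor/Ni acceptor beads; 1 h 37 °C dark; AlphaScreen readout.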
* marks the source's active call; other numbers are inactive results; ? = inconclusive; . = not tested or not shown; ! = repeats disagree. Cut-off read from the data, not from the text of the source, unless noted: active = activity change below about -65%; inconclusive = mostly about -30% to -63%; inactive = weaker than that. Unless noted, % is set by controls: 0 for no effect and ±100 for the full control effect.

SMILES	CtBP-E1A blk	KDM4E inh	KCNH2 3.1 block	KCNH2 WT inh	Six1-Eya2 inh
COc1ccc(-c2nc3ccccc3n(CC(C)C)c2=O)cc1	-2	.	.	.	8
Cc1ccccc1NC(=O)Cc1nc(COC(=O)/C=C/c2ccccc2)cs1	5	.	-6	0	-3
CN(C)c1ccccc1-c1cc(NC=O)c2ncc(-c3cccc(C(F)(F)F)c3)n2c1	-72*	.	.	.	?
CCOC(=O)CC(=O)CSc1nc2c(cc1C#N)CCCCCC2	44	?	-13	-116*	0
Cc1noc(NS(=O)(=O)c2ccc(NC(=O)CSc3nc4ccccc4[nH]3)cc2)c1C	-1	2%	-10	-26	-6
COc1ccc(N2CCN(Cc3cc(=O)oc4cc5c(cc34)CCCC5)CC2)cc1	-1	7%	-1	-3	-11
CN(C)c1nc(N/N=C/c2ccccc2O)nc(Nc2ccc(F)cc2)n1	-10	28µM*	8	32	-9
COc1cc(C)c(CN2CCC(Cc3ccccc3)CC2)cc1C	-1	.	-28	36	0
COc1ccc(CNc2nc(=S)[nH]c3cc(OC)c(OC)cc23)cc1	.	.	3	3	-82*
O=c1[nH]cnc2ncc(-c3ccc(O)cc3)nc12	?	.	6	4	?
CN(CC(=O)O)Cc1nc2ccccc2[nH]1	?	-26%	7	5	-76*
O=C(CSc1nncn1-c1ccccc1F)NC1CCCCC1	22	.	-118*	-3	-6
COc1ccc(C2=CC(=O)C=CC2=O)cc1	.	14µM*	.	.	.
CC(C)CN1CCNC(=O)C1CC(=O)NCCc1cnn(-c2ccccc2)c1 (stereo not given)	-9	?	-114*	3	-6
O=S(=O)(Cc1ccccc1)Nc1cccc(Br)c1	3	.	-11	0	2
N#Cc1ccc(S(=O)(=O)N2CCCN(c3nc4ccc(Cl)cc4s3)CC2)cc1	-13	-11%	-95*	-74*	16
COc1cc(NCCCC(C)N)c2ncccc2c1 (stereo not given)	-70*	?	-2	0	?
Cc1ccc(C(c2cc(Cl)c3cccnc3c2O)N2CCN(C)CC2)cc1 (stereo not given)	-85*	.	-42	0	?
O=C(O)c1ccc(/C=C/c2ccc3cccc(O)c3n2)cc1	-24	8.9µM*	-22	2	-24
c1ccc(C2c3[nH]c4ccccc4c3CCN2Cc2cccn2-c2ccccn2)nc1 (stereo not given)	-25	?	?	-43	-7
CCC(=O)c1ccc(OC(=O)c2cccs2)cc1	-6	.	-6	-10	?
CCN(CC)CCCNC(=O)c1cc2c(Cl)nc3ccccc3c2s1	-21	-12%	5	1	-14
COc1ccccc1-c1c(C)nn2c(N3CCCCCC3)cc(C)nc12	10	?	11	-250*	0
COc1cc(C(=O)N/N=C/c2cc([N+](=O)[O-])cs2)cc(OC)c1OC	-72*	4%	18	-7	?
Cc1ccccc1NC(=O)N1CCN(C/C=C/c2ccccc2)CC1	.	-10%	-86*	26	-2
SMILES	CtBP-E1A blk	KDM4E inh	KCNH2 3.1 block	KCNH2 WT inh	Six1-Eya2 inh
O=C(N/N=C/CCc1ccccc1)c1ccc(CN2c3cccc4cccc(c34)S2(=O)=O)cc1	4	7%	-78*	18	11
O=C(Nc1ccc2c(c1)OCCO2)C(c1ccnc2ccccc12)N1CCC(Cc2ccccc2)CC1 (stereo not given)	-16	.	.	.	-13
Cc1cc(N2CCN(c3ccc([N+](=O)[O-])c4cccnc34)CC2)c2ccccc2n1	26	?	-103*	-108*	4
CCOC(=O)c1ccc(Nc2ncnc3ccc(C)cc23)cc1	15	?	-3	5	-2
CSc1nc(=S)c2[nH]c(=S)[nH]c2[nH]1	-13	11µM*	18	-5	?
O=C(c1cc(-c2ccc(Br)cc2)nc2ccccc12)N1CCN(c2ccccc2O)CC1	-19	.	-74*	-5	-6
Cc1ccc(NC(=O)c2cccc(OC(F)F)c2)c(OC(F)F)c1	12	1%	-17	-2	9
COc1ccc(Cl)cc1NC(=O)COC(=O)CNC(=O)c1ccc([N+](=O)[O-])c(C)c1	-7	-1%	-3	0	-7
OC(COc1ccc(Cl)cc1Cl)CN1CCc2ccccc2C1 (stereo not given)	4	.	-72*	16	-1
Cc1n[nH]c(=O)nc1NCc1ccco1	-5	-7%	7	-6	11
Cc1cc(NC(=O)CS(=O)(=O)c2cn(Cc3cccc(Cl)c3)c3ccccc23)no1	-5	.	.	.	-12
COc1cc(OC)c(NC(=O)CN(C)S(=O)(=O)c2ccc(-c3ccc(=O)[nH]n3)s2)cc1Cl	.	.	-15	6	-71*
COc1cccc(OC)c1NC(=O)C1CCCN1C(=O)Nc1ccccc1Cl (stereo not given)	0	.	-2	2	2
O=C(N/N=C/c1ccc([N+](=O)[O-])o1)c1cn2ccc3ccccc3c2n1	-16	8%	-3	1	-8
Cc1nc(Nc2ccc(C(=O)O)cc2)nc(Nc2ccc(C(=O)O)cc2)c1[N+](=O)[O-]	.	-5%	17	.	-75*
CN(C)S(=O)(=O)c1cccc2c1C(=O)c1ccccc1C2=O	0	2%	4	-31	-30
CC(C)CCc1noc(CN(C)CCC2CCOCC2)n1	1	5%	-12	-11	13
CC(C)C1CC(CCNCc2ccc(N(C)C)cc2)(c2ccccc2)CCO1 (stereo not given)	?	4%	-9	9	-65*
Oc1ccc2ccccc2c1C=Nc1ccccc1Br	.	.	5	-22	1
COCCn1c(N2CCN(c3ccc(OC)cc3)CC2)nc2c1c(=O)n(C)c(=O)n2C	3	-3%	4	-1	0
O=[N+]([O-])c1cc(-n2cnnn2)ccc1N1CCC(Cc2ccccc2)CC1	?	6%	-81*	4	?
CN(C)c1ccc(/C=N/N2CCN(Cc3ccccc3Cl)CC2)cc1	-14	.	-9	0	-7
CSS(=O)(=O)c1cccc2cccnc12	-70*	2.5µM*	-6	4	?
O=C(CCc1ccccc1)NC(=S)Nc1cccc(C(=O)O)c1	3	.	10	-10	4
CN(CC1CCCN(CCc2ccc(Cl)cc2)C1)C(=O)c1ccoc1 (stereo not given)	2	.	?	-20	1
CCCCn1c(=O)c2c(O)cc(=O)oc2c2ccccc21	-10	-2%	-10	?	-1
Cc1c(CC(=O)N[C@@H](C)C(=O)O)c(=O)oc2c(C)c3occ(-c4ccccc4)c3cc12	-83*	.	29	2	-65*
NC(=O)CC(NC(=O)Cc1ccc(Br)cc1)c1ccc(NCC2CC2)c([N+](=O)[O-])c1 (stereo not given)	0	-1%	-82*	-32	1
